# Most compounds without a hit are left out; they make up all but 6% or so of the library.
# DRD3 antagonist: qHTS of D3 Dopamine Receptor Antagonist: qHTS; AID 652054, 2013; D(3) dopamine receptor (Homo sapiens), P35462; D3R cells, DiscoveRx beta-arrestin luminescence, antagonist mode; stronger effect = lower value; 2.5% of 360,000 active; max response, negative = inhibition, %; in the data active = max response below about -50%; inconclusive = no clear call, values can overlap the other calls
# Target sequence (P35462 whole entry, looked up): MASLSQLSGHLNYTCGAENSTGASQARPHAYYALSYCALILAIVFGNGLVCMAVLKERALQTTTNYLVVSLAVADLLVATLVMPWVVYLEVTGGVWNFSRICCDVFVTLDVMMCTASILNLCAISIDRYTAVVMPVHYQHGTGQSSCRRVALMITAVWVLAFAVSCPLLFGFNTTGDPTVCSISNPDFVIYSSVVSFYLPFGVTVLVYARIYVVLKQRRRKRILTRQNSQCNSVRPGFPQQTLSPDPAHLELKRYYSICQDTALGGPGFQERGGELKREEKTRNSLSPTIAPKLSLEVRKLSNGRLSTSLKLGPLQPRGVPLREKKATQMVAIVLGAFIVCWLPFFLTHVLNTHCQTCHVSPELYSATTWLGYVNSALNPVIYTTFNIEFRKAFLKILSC
#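 Cells expressing the human receptor were seeded at 1500 cells/well, incubated overnight at 37 degrees C in 5% CO2, then exposed to library compounds with dopamine controls for 90 minutes at 37 degrees C before luminescent detection.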
# D1 ag: Allosteric Agonists of the Human D1 Dopamine Receptor: qHTS; HEK293 T-REx D1 cells, calcium flux, agonist mode; activation, % at 2 µM; 1% of 360,000 active; in the data active = activation above about 30%
#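 Inducible HEK293 T-REx D1 cells, force-coupled to calcium signalling, were plated at 4000 cells/well with tetracycline and held overnight at 30 C. After no-wash calcium dye loading, compound-evoked calcium rise over 180 s flagged agonists.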
# Chronic BCR inh: qHTS Assay to Find Inhibitors of Chronic Active B-Cell Receptor Signaling; ABC-DLBCL IkBa-CBG/CBR reporter, luminescence ratio, 4 h; Potency, µM (highest dose often 46.1 µM), most hits filed as inhibitors; 0.05% of 340,000 active; active = well fitted inhibition curve with a large enough effect in the signal ratio, with a control signal flat, not every such curve was filed as active; inconclusive = small, poorly fitted or top-dose-only effect, or effect the other way, or a change in a side signal; the % refers to the signal ratio
#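 Cell line TMD8 (human ABC DLBCL), stably expressing tet-inducible CBG68-IkBa fusion and CBR; IMDM/0.5% FBS; cpd up to 46 uM; dox induction, 4 h, 37C/5% CO2; dual luminescence; green/red ratio; MG132 control.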
# D1 antagonist: Antagonist of Human D 1 Dopamine Receptor: qHTS. 3.2% of 360,000 active. HEK293 TREx D1 cells, calcium flux, dopamine EC80; stronger effect = lower value. AID 504652, 2011. activity change, negative = inhibition, % at 10 µM. D(1A) dopamine receptor (Homo sapiens), P21728; in the data active = activity change below about -30%
#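 Calcium flux readout: force-coupled, inducible Hek293 Trex D1 line, cells induced overnight at 30 C with tetracycline, dye-loaded 30–90 min at RT. Antagonism scored against EC80 dopamine challenge given 180 s after compound.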
# DRD3 agonist: qHTS of D3 Dopamine Receptor Agonist: qHTS; 0.58% of 410,000 active; D3R DiscoveRx beta-arrestin cells, luminescence, 90 min; AID 652048, 2013; max activation, %; in the data active = max activation above about 30%
#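 Agonist-mode cell screen: cells plated at 1500/well and incubated overnight at 37 °C, then exposed to library compounds for 90 min at 37 °C. Detection reagent was added for 30–60 min at room temperature, and luminescence was read.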
# D1 PAM: Potentiators of Human D1 Dopamine Receptor: qHTS. 0.036% of 360,000 active. D(1A) dopamine receptor (Homo sapiens), P21728. HEK293 TREx D1 cells, calcium flux, dopamine EC20 potentiation. potentiation, % at 10 µM; in the data active = potentiation above about 30%
# A number is an active result; 0 = inactive; ? = inconclusive; - = no result shown.
SMILES,DRD3 antagonist,D1 ag,Chronic BCR inh,D1 antagonist,DRD3 agonist,D1 PAM
Cn1c(C(=O)NCCCN2CCOCC2)cc2c(=O)n(C)c3ccccc3c21,0,0,0,0,0,-
O=C1Nc2ccccc2C12Nc1ccccc1-c1nc3ccccc3n12 (stereo not given),0,37.1,0,0,0,0
O=C(O)CC/C(=C\c1ccc(N2CCOCC2)c([N+](=O)[O-])c1)c1nc2ccccc2s1,0,0,0,-77,0,0
CCn1c(-c2c(Cl)c(C)nn2C)n[nH]c1=S,?,39,0,0,0,0
Cc1ccc(Cc2cnc(NC(=O)C3CCCO3)s2)cc1 (stereo not given),0,0,?,0,0,0
COc1cc(-c2noc(-c3ccc(N4CCOCC4)c([N+](=O)[O-])c3)n2)cc(OC)c1OC,-,0,-,0,0,0
COc1ccccc1NC(=O)NCCCN1CCN(c2ccc(F)cc2)CC1,-,0,-,0,0,0
CC1(C)N=C(c2ccccc2)C(c2ccccc2)=N1,0,-,-,-,0,-
CCOC(=O)C1(C)C=C(Nc2cccc(C)c2)C(=O)N1c1ccccc1 (stereo not given),-,0,-,0,0,0
O=C(CSc1nc2ccccc2[nH]1)c1c[nH]c2ccccc12,-56,0,?,0,0,0
Cc1nc2ccn(Cc3ccccc3)c(=O)c2cc1C(=O)Nc1ccc(F)cc1Cl,-,0,-,0,0,0
O=C(O)c1ccc(NC(=O)c2cn(-c3ccccc3)nc2-c2cccc(Cl)c2)cc1,0,0,0,0,36,0
Cc1ccc(CNS(=O)(=O)c2ccc(C(C)(C)C)cc2)n1C,0,0,?,-30.6,0,0
NC[C@H]1O[C@H](O[C@H]2[C@H](O)[C@@H](O[C@H]3O[C@H](CO)[C@@H](O)[C@H](N)[C@H]3O)[C@H](N)C[C@@H]2N)[C@H](O)[C@@H](O)[C@@H]1O,-,-,-,-,0,-
COc1ccc(N2CCN(C(=O)Cn3nnc(-c4ccc(OC)c(OC)c4)n3)CC2)cc1,0,0,0,0,0,0
COc1ccc(Br)cc1CC1C(=O)Nc2ccccc21 (stereo not given),-,0,-,0,0,0
COCCn1cnnc1SCC(=O)Nc1cccc(S(=O)(=O)N(C)c2ccccc2)c1,0,0,0,0,0,0
Cc1ccc(NC(=O)COC(=O)c2nn(C)cc2Cl)cc1,0,0,0,0,0,0
COc1cc(C(=O)N2CCN(c3ccccc3)CC2)c2ccccc2n1,0,-,-,-,0,-
CCOc1ccc(N2C(=O)C3CCCN3C2=O)cc1 (stereo not given),0,0,0,0,0,0
O=C(O)CN(CCN(CC(=O)O)CC(=O)O)CCN(CC(=O)O)CC(=O)O,-,-,-,-,0,-
CCNS(=O)(=O)c1ccc(CCC(=O)N2CCc3ccccc3C2)cc1,-71.6,0,0,0,0,0
Cc1ccc(NC(=O)C(C)Sc2nc(=O)cc(N)n2-c2cccc(C)c2)cc1 (stereo not given),-,0,-,0,0,0
COc1ccc(C(=O)NCCSCc2ccccc2Cl)cc1OC,0,0,0,0,0,0
Cn1c(O)c(/C=N/NC(=O)c2cc3ccccc3cc2O)c2ccccc21,0,147,?,0,0,-
SMILES,DRD3 antagonist,D1 ag,Chronic BCR inh,D1 antagonist,DRD3 agonist,D1 PAM
O=C(c1ccco1)N1CCN(Cc2cccc3ccccc23)CC1,0,0,0,0,32,-
Oc1ccc(/C=N/n2c(C3CCCCC3)n[nH]c2=S)c(O)c1,0,0,?,0,0,0
N#C/C(=C\c1cccnc1)C(=O)Nc1ccc(Cl)cc1,?,0,0,-31,0,0
COc1cccc(-c2nc(CS(=O)(=O)CC(=O)N3CCN(c4ccccc4)CC3)c(C)o2)c1,-,0,-,0,0,0
CCCNC(=O)NS(=O)(=O)c1cnccc1Sc1ccc(Cl)cc1,0,0,?,0,0,0
O=c1[nH]c(=S)[nH]c2c1[C@H](C1CC1)O[C@H](CCc1ccccc1)C2,-84,-,-,-,0,-
COc1ccc(Cl)cc1NC(=O)CSc1nnc(C)n2c1cc1occc12,-,0,-,0,0,0
COCCNC(=S)N1CCN(c2nc(-c3ccc(F)cc3)cs2)CC1,0,0,?,-34,0,0
COCCNC(=O)CN1C(=O)COc2ccc(S(=O)(=O)N3CCCC3)cc21,-,0,-,0,0,0
CCOc1ccccc1C(=O)N(Cc1ccc(N(C)C)cc1)CC1CCCO1 (stereo not given),-,0,-,0,0,0
Cc1c(OCC(=O)N[C@@H](Cc2ccccc2)C(=O)O)ccc2c1oc(=O)c1ccccc12,0,0,?,0,31,0
COCCNC(=O)c1cn(C)c2ccc(S(=O)(=O)N3CCCC3)cc2c1=O,0,0,0,-31,0,0
Cc1cc(C)c2oc(-c3cccc(NC(=O)COc4ccccc4Cl)c3C)nc2c1,-,0,-,0,0,0
O=C(Cc1cccs1)Nc1cccc(-c2nc3cc4ccccc4cc3[nH]2)c1,0,0,?,-38.4,0,0
C=CCN1C=C/C(=C\C=C(C#N)C#N)c2ccccc21,?,0,?,0,0,0
O=C(CCNS(=O)(=O)c1ccc(Br)s1)Nc1ccc(Cl)cc1,-52.2,0,0,0,0,0
CC1(C(=O)NS(=O)(=O)c2cccs2)CCN1C(=O)C1(c2ccccc2)CCCC1 (stereo not given),0,-,-,-,0,-
COC(=O)c1[nH]c2ccccc2c1NS(=O)(=O)c1ccc(F)c(C)c1,0,0,0,-47.9,0,0
COc1ccccc1NC(=O)/C(C#N)=C/c1cccnc1,0,0,0,-31,0,0
COc1cccc(-c2csc(N3CCN(C(=S)Nc4ccccc4)CC3)n2)c1,0,0,0,0,0,0
COc1ccc(-c2nc3ccccc3n(CC(C)C)c2=O)cc1,0,-,-,-,0,-
COc1ccc(Nc2c(C)cccc2C)cc1,0,0,0,-38,0,0
CCn1c(C(=O)NCCCN2CCc3ccccc3C2)cc2sccc21,-73,0,0,0,0,0
C=CCOc1ccccc1CN1CCC(Cc2ccccc2)CC1,-52.4,0,0,0,0,0
Cc1cc(N/N=C/c2ccc(Cl)cc2Cl)nc(NCc2ccccc2)n1,0,0,0,-48.2,0,0
